Laboratory results from ChEMBL document CHEMBL4513149, “CO-ADD screening of MMV (CH) - MMV compounds” (2021).
Measured potencies and affinities stand elsewhere.

How the values were obtained:
Staphylococcus aureus = settings: Concentration 20 uM; ASSAY_TEST Inhibition of Bacterial Growth; detection method Absorption (OD600); MEDIA CAMHB; plate type 384well; NBS; CORNING #3640; time 18 hr
Escherichia coli = settings: Concentration 20 uM; ASSAY_TEST Inhibition of Bacterial Growth; detection method Absorption (OD600); MEDIA CAMHB; plate type 384well; NBS; CORNING #3640; time 18 hr

`Cc1cccc(C(=O)Nc2ccnc(N(C)C3CCN(CC(C)C)CC3)c2)c1` gave an Inhibition (Staphylococcus aureus) of 17.27% and an Inhibition (Escherichia coli) of 7.9%.

Work on `Nc1c2c(nc3sc4c(c13)CCCC4)CCCC2` yielded an Inhibition (Staphylococcus aureus) of 6.99% and an Inhibition (Escherichia coli) of -4.01%.

`Cc1nn(Cc2ccccc2)c(Cl)c1C(=O)NC1CCCCCC1` showed an Inhibition (Staphylococcus aureus) of 11.91% and an Inhibition (Escherichia coli) of 1.54%.

Compound `CNCCC(Oc1ccc(C(F)(F)F)cc1)c1ccccc1` (stereo not given) [FLUOXETINE] has an Inhibition (Staphylococcus aureus) of 7.53% and an Inhibition (Escherichia coli) of 3%.

Work on `CO[C@@H](C(=O)N1Cc2[nH]nc(NC(=O)c3ccc(N4CCN(C)CC4)cc3)c2C1)c1ccccc1` [DANUSERTIB] yielded an Inhibition (Staphylococcus aureus) of 12.13% and an Inhibition (Escherichia coli) of 1.94%.

In the case of `Cc1nn(C)c(C)c1NS(=O)(=O)c1c(Cl)cc(-c2ccnc(N3CCNCC3)c2)cc1Cl`, the Inhibition (Staphylococcus aureus) is reported as 12.75% and the Inhibition (Escherichia coli) is reported as 5.87%.

`Cc1cc(C2=NOC(c3cc(Cl)c(F)c(Cl)c3)(C(F)(F)F)C2)ccc1C(=O)NCc1ccc2c(c1)C(C)(C)OB2O` (stereo not given) gave an Inhibition (Staphylococcus aureus) of 14.07% and an Inhibition (Escherichia coli) of 6.28%.

Compound `CC1(C)OB(O)c2ccc(C3=NOC(c4cc(Cl)c(F)c(Cl)c4)(C(F)(F)F)C3)cc21` (stereo not given) has an Inhibition (Staphylococcus aureus) of 15.02% and an Inhibition (Escherichia coli) of 11.05%.

`CO[C@@H]1CN(c2ccc(C#CC3(O)CN4CCC3CC4)c(Cc3ccccc3)n2)C[C@H]1O` (stereo not given in full) gave an Inhibition (Staphylococcus aureus) of -11.47% and an Inhibition (Escherichia coli) of -3.76%.

`CC(=O)Oc1ccccc1C(=O)Nc1ncc([N+](=O)[O-])s1` [NITAZOXANIDE] gave an Inhibition (Staphylococcus aureus) of 50.75% and an Inhibition (Escherichia coli) of -2.79%.
